# Laboratory results from PubChem BioAssay (NCATS).
# Several values for one entry are separate records, joined by “and”; a condition that tells them apart may be missing. Equal entries are not always repeated. Results filed as inconclusive are left out. A call without a number means that no potency is given here. More than one record can exist for a structure, and the calls need not agree. Activity calls are given as the source filed them. Calls come from the whole dose curve; as a rule, active = well fitted curve in the direction sought with a large enough effect; inconclusive = small, poorly fitted or top-dose-only effect, or another doubt; inactive = no such curve, though single readings can be large; an effect the other way counts as inactive or inconclusive.
# Key:
# [1] = test system: HEK293; assay: Cytotoxic Profiling of Annotated Libraries Using Quantitative High-Throughput Screening (AID 1296008); conditions: Five cell lines viability, CellTiter-Glo ATP luminescence, 48-72 h; max response: stronger effect = lower value; note: nearly all actives have a fitted effect of over 60% in size
# Outline: (§1)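 Compounds were pin-transferred onto cells and incubated 48 or 72 hr at 37 degree Celsius, 95% humidity. CellTiter-Glo was added, plates sat 10 min at room temperature, then ATP-coupled luminescence was imaged as the viability read-out.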
# [2] = test system: HaCat; assay: as above; conditions: Five cell lines viability, CellTiter-Glo ATP luminescence, 48-72 h; max response: stronger effect = lower value
# Outline: as §1
# [3] = test system: KB-3-1; assay: as above; conditions: Five cell lines viability, CellTiter-Glo ATP luminescence, 48-72 h; max response: stronger effect = lower value
# Outline: as §1
# [4] = test system: NIH3T3; assay: as above; conditions: Five cell lines viability, CellTiter-Glo ATP luminescence, 48-72 h; max response: stronger effect = lower value
# Outline: as §1
# [5] = test system: MCC-13; assay: qHTS assay to identify novel small-molecules to repurpose for Merkel cell carcinoma treatment (AID 1296009); conditions: MCC and control cell lines, CellTiter-Glo viability, 72 h; series mostly up to 46 µM; note: nearly all actives have a fitted effect of over 60% in size
# Outline: (§2)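 qHTS format: cells treated with library compounds in DMSO across 8 (NPC) or 11 (MIPE) concentrations. Readout after 72 hr at 37 degree celsius was CellTiter-Glo luminescence.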
# [6] = test system: MCC-26; assay: as above; conditions: MCC and control cell lines, CellTiter-Glo viability, 72 h; series mostly up to 46 µM
# Outline: as §2
# [7] = test system: MKL-2; assay: as above; conditions: MCC and control cell lines, CellTiter-Glo viability, 72 h; series mostly up to 46 µM
# Outline: as §2
# [8] = test system: WaGa; assay: as above; conditions: MCC and control cell lines, CellTiter-Glo viability, 72 h; series mostly up to 46 µM
# Outline: as §2
# [9] = test system: C33A; assay: Primary qHTS to identify gynecologic anti-cancer compounds using libraries of approved drugs and bioactive compounds (AID 1345084); conditions: Gynecologic cancer cell panel viability, ATPlite luminescence, 48 h; series mostly up to 57.5 µM; note: nearly all actives have a fitted effect of over 55% in size
# Outline: (§3)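 48 h compound exposure at 37 C, 5% CO2; five-point qHTS. ATPlite luminescence readout of cell ATP.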
# [10] = test system: CAOV3; assay: as above; conditions: Gynecologic cancer cell panel viability, ATPlite luminescence, 48 h; series mostly up to 57.5 µM
# Outline: as §3
# [11] = test system: CASKI; assay: as above; conditions: Gynecologic cancer cell panel viability, ATPlite luminescence, 48 h; series mostly up to 57.5 µM
# Outline: as §3
# [12] = test system: Es-2; assay: as above; conditions: Gynecologic cancer cell panel viability, ATPlite luminescence, 48 h; series mostly up to 57.5 µM
# Outline: as §3
# [13] = test system: Hek293T; assay: as above; conditions: Gynecologic cancer cell panel viability, ATPlite luminescence, 48 h, control line for the selectivity index; series mostly up to 57.5 µM
# Outline: as §3
# [14] = test system: MKL-1; assay: qHTS assay to identify novel small-molecules to repurpose for Merkel cell carcinoma treatment (AID 1296009); conditions: MCC and control cell lines, CellTiter-Glo viability, 72 h; series mostly up to 46 µM; note: nearly all actives have a fitted effect of over 60% in size
# Outline: as §2
# [15] = test system: UISO; assay: as above; conditions: MCC and control cell lines, CellTiter-Glo viability, 72 h; series mostly up to 46 µM
# Outline: as §2
# [16] = test system: HeLa; assay: Primary qHTS to identify gynecologic anti-cancer compounds using libraries of approved drugs and bioactive compounds (AID 1345084); conditions: Gynecologic cancer cell panel viability, ATPlite luminescence, 48 h; series mostly up to 57.5 µM; note: nearly all actives have a fitted effect of over 55% in size
# Outline: as §3
# [17] = test system: JEG-3; assay: as above; conditions: Gynecologic cancer cell panel viability, ATPlite luminescence, 48 h; series mostly up to 57.5 µM
# Outline: as §3
# [18] = test system: HACAT; assay: qHTS assay to identify novel small-molecules to repurpose for Merkel cell carcinoma treatment (AID 1296009); conditions: MCC and control cell lines, CellTiter-Glo viability, 72 h; at 44.8 µM (top of the series) unless noted; note: nearly all actives have a fitted effect of over 60% in size
# Outline: as §2
# Potency is the fitted concentration of half-maximal effect.
smiles,measurement,setting,value
CS(=O)(=O)c1cccc(CNc2nc(Nc3ccc4c(c3)CCC(=O)N4)ncc2C(F)(F)F)c1,Potency,[1],18.4 µM (active)
same,Potency,[2],14.6 µM (active)
same,Potency,[3],18.7 µM (active)
same,Potency,[4],8.2 µM (active)
same,Potency,[5],inactive
same,Potency,[6],inactive
same,Potency,[7],inactive
same,Potency,[8],16.6 µM (active)
same,Potency,[9],inactive
same,Potency,[10],inactive
same,Potency,[11],inactive
same,Potency,[12],inactive
same,Potency,[13],inactive
CS(=O)(=O)c1ccc(C(=O)Nc2ccc(Cl)c(-c3ccccn3)c2)c(Cl)c1,max response,[1],-6.21% (inactive)
same,max response,[2],-0.0394% (inactive)
same,max response,[3],9.49% (inactive) and -9.43% (inactive)
same,max response,[4],-17.3% (inactive) and -11.2% (inactive)
same,Potency,[5],inactive
same,Potency,[6],inactive
same,Potency,[14],inactive
same,Potency,[7],inactive
same,Potency,[15],inactive
same,Potency,[8],inactive
same,Potency,[10],inactive
same,Potency,[11],inactive
same,Potency,[12],inactive
same,Potency,[16],inactive
same,Potency,[13],inactive
same,Potency,[17],inactive
Cn1cnc([N+](=O)[O-])c1Sc1ncnc2nc[nH]c12,Potency,[1],10.5 µM (active)
same,Potency,[2],2.7 µM (active) and 15 µM (active) and 11.8 µM (active)
same,Potency,[3],2.96 µM (active)
same,Potency,[4],3.82 µM (active) and 7.5 µM (active) and 5.9 µM (active)
same,Potency,[5],4.28 µM (active) and 6.68 µM (active)
same,Potency,[6],inactive
same,Potency,[14],10.8 µM (active) and inactive
same,Potency,[7],12.1 µM (active)
same,Potency,[8],1.91 µM (active)
same,Potency,[9],8.91 µM (active) and 7.94 µM (active)
same,Potency,[10],inactive
same,Potency,[11],1.26 µM (active) and 3.55 µM (active)
same,Potency,[12],3.16 µM (active) and 10 µM (active)
same,Potency,[16],1.41 µM (active)
same,Potency,[13],15.8 µM (active) and 28.2 µM (active)
same,Potency,[17],3.16 µM (active)
Cc1n[nH]c(C)c1Cc1sc2c(c1C(=O)N1C[C@H](O)CO1)c(=O)n(C)c(=O)n2CC(C)C,Potency,[1],0.184 µM (active)
same,max response,[2],-3.78% (inactive) and -14.4% (inactive)
same,outcome,[3],inactive
same,Potency,[5],inactive
same,Potency,[6],inactive
same,Potency,[14],inactive
same,Potency,[7],inactive
same,Potency,[15],inactive
same,Potency,[8],inactive
same,Potency,[9],inactive
same,Potency,[10],inactive
same,Potency,[11],inactive
same,Potency,[12],inactive
same,Potency,[16],inactive
same,Potency,[13],inactive
same,Potency,[17],inactive
CC(C)(N)C(=O)N[C@H](COCc1ccccc1)C(=O)N1CCC2(CC1)CN(S(C)(=O)=O)c1ccccc12,Potency,[1],23.5 µM (active)
same,max response,[2],-12.2% (inactive) and 3.47% (inactive)
same,max response,[3],-17.9% (inactive) and 1.97% (inactive)
same,max response,[4],-13.8% (inactive)
same,Potency,[5],inactive
same,Potency,[6],inactive
same,Potency,[14],inactive
same,Potency,[7],inactive
same,Potency,[15],inactive
same,Potency,[8],inactive
same,Potency,[9],inactive
same,Potency,[10],inactive
same,Potency,[11],inactive
same,Potency,[16],inactive
same,Potency,[17],inactive
C[C@]12CC[C@H](O)CC1=CC[C@@H]1[C@H]2CC[C@]2(C)C(c3cccnc3)=CC[C@H]12,max response,[1],-4.02% (inactive)
same,outcome,[2],inactive
same,max response,[3],-14.4% (inactive)
same,max response,[4],0.502% (inactive)
same,outcome,[18],inactive [at 17.4 µM]
same,Potency,[5],inactive
same,Potency,[14],inactive
same,Potency,[7],inactive
same,Potency,[15],inactive
same,Potency,[8],inactive
CCOc1ccn(-c2ccc(F)cc2)c(=O)c1C(=O)Nc1ccc(Oc2ccnc(N)c2Cl)c(F)c1,Potency,[1],26.4 µM (active)
same,Potency,[2],23.5 µM (active)
same,Potency,[3],13.2 µM (active)
same,Potency,[5],inactive
same,Potency,[6],inactive
same,Potency,[14],inactive
same,Potency,[7],inactive
same,Potency,[8],inactive
same,Potency,[9],inactive
same,Potency,[11],inactive
same,Potency,[12],inactive
same,Potency,[13],inactive
same,Potency,[17],inactive
Cn1cc(-c2ccc3nnc(C(F)(F)c4ccc5ncccc5c4)n3n2)cn1,max response,[1],-1.08% (inactive)
same,max response,[2],-1.46% (inactive)
same,max response,[3],5.05% (inactive) and 7.07% (inactive)
same,max response,[4],-35.7% (inactive)
same,Potency,[5],inactive
same,Potency,[6],inactive
same,Potency,[14],inactive
same,Potency,[7],inactive
same,Potency,[15],inactive
same,Potency,[8],inactive
same,Potency,[9],inactive
same,Potency,[10],inactive
same,Potency,[11],inactive
same,Potency,[12],inactive
same,Potency,[16],inactive
same,Potency,[13],inactive
same,Potency,[17],inactive
CC1(C)Cc2c(-c3ccccc3)c(-c3ccc(Cl)cc3)c(CC(=O)O)n2C1,Potency,[1],14.6 µM (active)
same,max response,[2],-5.26% (inactive) and -28.4% (inactive)
same,max response,[3],-7.08% (inactive)
same,max response,[4],-5.92% (inactive)
same,Potency,[5],inactive
same,Potency,[6],inactive
same,Potency,[14],inactive
same,Potency,[7],inactive
same,Potency,[15],inactive
same,Potency,[8],inactive
same,Potency,[9],inactive
same,Potency,[10],inactive
same,Potency,[11],inactive
same,Potency,[12],inactive
same,Potency,[16],inactive
same,Potency,[17],inactive
Fc1ccc(Cl)cc1-c1nc(Nc2ccncc2)c2nccnc2n1,outcome,[2],inactive
same,max response,[3],2.67% (inactive)
same,max response,[4],-15.4% (inactive)
same,outcome,[18],inactive
same,Potency,[5],inactive
same,Potency,[6],inactive
same,Potency,[14],inactive
same,Potency,[7],inactive
same,Potency,[15],inactive
same,Potency,[8],inactive
